Our source for the outcome and AC50 values is PubChem BioAssay (EPA / NIEHS).

Values joined by “and” are separate entries in the source; they are usually repeats but may differ in a detail not shown here. Equal values may be shown once. The source holds several records for some structures; these can differ, active in one and inactive in another. Active and inactive are the calls of the source. Rule for the calls: active = hit-call score of the fitted dose curve at least 0.9, where 1 is the maximum; inactive = score below 0.9.

Read-out in this assay: CD40, CD40 (gene 958)
As to the kind of experiment: BSK_LPS_CD40: BioMAP Diversity Plus: LPS Assay for CD40 Biomarker Activity (AID 2283076). As to conditions: primary human HUVEC with PBMC; actives raise or lower the signal. The protocol: BSK_LPS is a cell-based, multiplexed-readout assay that uses umbilical vein endothelium and peripheral blood mononuclear cells, a human vascular primary cell co-culture, with measurements taken at 24 hours after chemical dosing in a 96-well plate.BSK_LPS_CD40 is an assay component measured in the BSK_LPS assay. It measures CD40 antibody related to regulation of gene expression using ELISA technology.Data from the assay component BSK_LPS_CD40 was analyzed into 1 assay endpoint. This assay endpoint, BSK_LPS_CD40, was analyzed with bidirectional fitting relative to DMSO as the negative control and baseline of activity. Using a type of binding reporter, gain or loss-of-signal activity can be used to understand changes in the signaling as they relate to the gene CD40. Furthermore, this assay endpoint can be referred to as a primary readout, because this assay has produced multiple assay endpoints where this one serves a signaling function. To generalize the intended target to other relatable targets, this assay endpoint is annotated to the cytokine intended target family, where the subfamily is inflammatory factor.
The levels of cell surface (or secreted, indicated by the prefix "s") biomarker endpoints were measured by ELISA. Overt cytotoxicity to cells in confluent adherent cultures (all systems other than the BT system) was assessed by measuring total protein levels using sulforhodamine B (SRB) staining in parallel cultures at the time of biomarker measurements, indicated as SRB endpoints. For proliferation assays for adherent cell types, individual cell types are cultured at sub-confluence and relative cell numbers quantified by SRB staining at time points optimized for each system (48 h: 3C and CASM3C systems; 72 h: BT and HDF3CGF systems; 96 h: SAg system). SRB was performed by staining cells with 0.1% SRB after fixation with 10% TCA and reading wells at 560 nm.Viability and proliferation of PBMC (T cells) was quantified by Alamar Blue reduction for the SAg and BT systems. For PBMC viability (referred to as PBMC Cytotoxicity within the assay endpoint names), cells were plated (75,000/well in a 96-well plate) and then chemical samples added for 1 h before addition of activators, SEB and TSST-1 (20 ng/mL final concentration each). Cells were incubated for 90 h. Then, Alamar Blue (20 uL/well) (Invitrogen, Cat DAL1100) was added for 6 h, and the plates were read with a fluorescence microplate reader at 546/580 nm (excitation/emission). For PBMC proliferation, cells were plated and activated as above but incubated for only 16 h prior to addition of Alamar Blue. Plates were read after 6 h.
For the compound `CN(C)CCO`, the result was inactive. Turning to `O=C(O)C(F)(F)C(F)(F)C(F)(F)C(F)(F)C(F)(F)C(F)(F)C(F)(F)C(F)(F)F`, the AC50 is 48.3 µM (active) and 45.1 µM (active); the result was inactive. On to `Cc1ccccc1O`, for which the outcome was inactive. The same measure, in the same setting: for `C=CC(=O)NCNC(=O)C=C` the value was “inactive”. With `CCC(=O)O[C@H]1CC[C@H]2[C@@H]3CCC4=CC(=O)CC[C@]4(C)[C@H]3CC[C@]12C`, the AC50 was 28 µM (active). The same measure, in the same setting: the same measure for `CCOP(=S)(OCC)SCSC(C)(C)C`: 36.2 µM (active).

Turning to `O=C(NC(=O)c1cc(F)c(F)cc1Cl)Nc1cc(F)ccc1N1CCC(C(=O)O)CC1`, the outcome was inactive.

For `CC#Cc1cc(C)nc(Nc2ccccc2)n1`, the outcome was inactive. Same read-out and setting: the same measure for `C[C@]12CCC(=O)C=C1CC[C@@H]1[C@@H]2CC[C@]2(C)C(=O)CC[C@@H]12`: “inactive”. As for `Cc1ccccc1CO[C@@H]1C[C@@]2(C(C)C)CC[C@]1(C)O2`, the outcome was inactive. Regarding `CCCCCCCCCc1ccc(O)cc1`, the AC50 was 22.6 µM (active). Consider `ClC(Cl)=C(c1ccc(Cl)cc1)c1ccc(Cl)cc1`, for which the AC50 was 29.8 µM (active). On to `Cc1ccccc1[N+](=O)[O-]`, for which the outcome was inactive.

Consider `CCSC(=O)N(CC)C1CCCCC1`, for which the outcome was inactive. Still for that read-out and setting: for `CCCCCCOC(=O)c1ccccc1C(=O)OCCCCCC` the value was “inactive”; for `CCCCCCCCOC(=O)c1ccccc1C(=O)OCCCCCCCC`, “inactive”; for `ClC1=C(Cl)[C@]2(Cl)[C@@H]3[C@@H]4C[C@@H]([C@H]5O[C@@H]45)[C@@H]3[C@@]1(Cl)C2(Cl)Cl`, “inactive”. Same read-out and setting: the same measure for `c1cc2ccc3cccc4ccc(c1)c2c34`: “inactive”; for `c1ccc(-c2ccccc2)cc1`: “inactive”. Take `C=CC(N)=O`: the result was inactive. With `O=C(O)C(F)(F)C(F)(F)C(F)(F)C(F)(F)C(F)(F)F`, the outcome was inactive. On the same count and under the same terms, the same measure for `O=C(NC(=O)c1c(F)cccc1F)Nc1cc(Cl)c(OC(F)(F)C(F)F)c(Cl)c1`: “inactive”; for `CCOCCOC(C)=O`: “inactive”. As for `Cc1cccc(C)c1N`, the result was inactive. `N#Cc1ccc(N(CC(N)=O)CC(F)(F)F)cc1C(F)(F)F`: the outcome was inactive. Regarding `Oc1c(Cl)c(Cl)c(Cl)c(Cl)c1Cl`, the AC50 is 10.2 µM (active) and 15.2 µM (active).

As for `CCC(C)(CC)c1cc(NC(=O)c2c(OC)cccc2OC)on1`, the result was inactive. For `Cc1ccc(O)c(C)c1`, the concentration at half-maximal activity (AC50) was 11.6 µM (active).

On to `CC(c1ccc(O)cc1)(c1ccc(O)cc1)c1ccc(O)cc1`, for which the half-maximal activity concentration (AC50) was 20 µM (active).

Consider `CCCCCCCCCC[N+](C)(C)CCCCCCCCCC`, for which the half-maximal activity concentration (AC50) was 4.27 µM (active). As to `C[C@]12CCC(=O)C=C1CC[C@@H]1[C@@H]2CC[C@@]2(C)[C@H]1CC[C@]2(C)O`, the result was inactive.

In the case of `CCNc1nc(NC(C)C)nc(SC)n1`, the result was inactive. Turning to `Cc1cccc([N+](=O)[O-])c1`, the outcome was inactive. `O=C(O)C(F)(F)C(F)(F)C(F)(F)C(F)(F)C(F)(F)C(F)(F)C(F)(F)C(F)(F)C(F)(F)F`: the AC50 is 30 µM (active) and 49.1 µM (active); the outcome was inactive. On to `COc1ccc(O)c(C(C)(C)C)c1`, for which the result was inactive.

For `CN(C)c1nc(=O)n(C2CCCCC2)c(=O)n1C`, the result was inactive. Still for that read-out and setting: for `CCCN(CCC)N=O` the value was “inactive”. Take `CO/C=C(/C(=O)OC)c1ccccc1COc1cccc(C(F)(F)F)n1`: the half-maximal activity concentration (AC50) was 18.3 µM (active).

The term AC50 denotes the concentration giving half of the maximal activity seen.
